Most compounds without a hit are left out; they make up all but 8.3% or so of the library.
Lassa entry inh: inhibitors of Lassa virus binding or cell entry | AID 540256 | Lassa virus pseudotype entry inhibition, cell reporter | Potency, µM (highest dose often 37.9 µM), for the others: top-dose activity change, negative = inhibition, usual class: inhibitors | actives 1.2% (n = 300,000); calls by dose curve; tested in HEK293 cells; further: potency means the concentration at half of the fitted maximal effect; nearly all actives have a fitted effect of over 50% in size
HCV inhibitor: inhibitors of hepatitis C virus infection; Huh7.5.1 HCVcc-Cre infection, luciferase reporter, 44 h; Potency, µM (top dose mostly 41.8 µM), for the others: at the highest dose activity change, negative = inhibition, actives largely listed as inhibitors; actives 3.4% (n = 340,000); AID 651820; further: potency means the concentration at half of the fitted maximal effect
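Infectious HCV cell culture screen: compound-treated cells (1,000/well, pre-plated 4 h) are infected with HCVcc-Cre at roughly 0.5 moi and grown 44 h. Infection is quantified by luciferase signal after 15 min substrate incubation at room temperature.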
FMDV antiviral: antivirals against foot and mouth disease virus; Potency, µM (top dose mostly 57.9 µM), for inactives: at the top dose activity change, negative = inhibition, most hits filed as inhibitors; FMDV antiviral cell-based qHTS; actives 1.2% (n = 410,000); calls by dose curve; tested in HEK293T cells; further: read-out not given here; potency means the concentration at half of the fitted maximal effect; nearly all actives have a fitted effect of over 45% in size
Giardia FBPA inh: Giardia lamblia aldolase inhibition. purified Giardia FBPA. Potency, µM (doses to about 59.6 µM), for inactives: top-dose activity, negative = inhibition, hits mostly inhibitors. actives 0.71% (n = 290,000). AID 2451; further: potency means the concentration at half of the fitted maximal effect; nearly all actives have a fitted effect of over 55% in size
Target sequence (A8B2U2 whole entry, looked up): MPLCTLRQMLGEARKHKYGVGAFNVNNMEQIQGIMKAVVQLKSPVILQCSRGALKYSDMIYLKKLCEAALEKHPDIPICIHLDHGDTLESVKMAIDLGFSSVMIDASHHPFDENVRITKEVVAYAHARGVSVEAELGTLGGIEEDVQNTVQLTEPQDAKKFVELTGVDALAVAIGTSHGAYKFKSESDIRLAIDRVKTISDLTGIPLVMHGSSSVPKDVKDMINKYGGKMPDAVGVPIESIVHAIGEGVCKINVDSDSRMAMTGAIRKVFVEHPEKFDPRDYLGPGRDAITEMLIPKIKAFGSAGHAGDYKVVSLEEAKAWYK
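Giardia FBPA (40 nM reagent) was preincubated 10 min at RT with compound (up to 57.5 uM final), then substrate plus GAPDH/TPI/NAD/arsenate coupling system with diaphorase/resazurin was added; resorufin fluorescence (525/598 nm) was read after 20 min.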
HCMV antiviral: inhibitors of human cytomegalovirus; HFF cells, HCMV-luciferase reporter, 72 h; stronger effect = lower value; activity change, negative = inhibition, % at 57.5 µM; actives 4.5% (n = 410,000); in the data active means activity change below about -60%; inconclusive means no clear call, values can overlap the other calls; inactive means above about -39%
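Two compound doses tested in HFFs infected with HCMV-luciferase, MOI 1 PFU/cell, 72 h at 37C. Lysate luminescence read with OneGlo; data normalized against buffer-only and 10uM Salinomycin inhibitor controls.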
Marburg entry inh: inhibitors of Marburg virus binding or cell entry. Potency, µM (series often up to 37.8 µM), without a hit: top-dose activity change, negative = inhibition, hits mostly inhibitors. actives 1.8% (n = 300,000). Marburg virus pseudotyped entry inhibition, cell reporter. AID 540276; calls by dose curve; tested in HEK293 cells; further: potency means the concentration at half of the fitted maximal effect
* hit, by the source's call; ? = inconclusive; . = no result given; ! = repeats disagree; [ ] = dose if it differs, or a comment. Unless noted, the call rests on the fitted dose curve; in most records, active means well fitted curve in the direction sought with a large enough effect; inconclusive means small, poorly fitted or top-dose-only effect, or another doubt; inactive means no such curve, though single readings can be large; an effect the other way counts as inactive or inconclusive. On the % scale 0 is the no-effect control and ±100 the full control effect.

SMILES | Lassa entry inh | HCV inhibitor | FMDV antiviral | Giardia FBPA inh | HCMV antiviral | Marburg entry inh
CC(=O)NC(NC(=S)Nc1ccc(C)cc1C)C(Cl)(Cl)Cl (stereo not drawn) | . | -2% | -9% | 4% | 5 | .
COc1ccc(C(=O)N2CCC3(CC2)CN(c2ccccc2)C3)cc1 | . | . | -26% | -4% | . | .
Cc1ccc(OCc2cc(=O)n3ccsc3n2)c(NC(=O)c2ccco2)c1 | 16%[46.1 µM] | . | -17% | . | 9 | .
COCCCNC(=O)C[C@H]1C[C@H](C(=O)N2CCCCC2)[C@@]2(CCc3ccccc3)c3[nH]c4ccc(Cl)cc4c3CCN2C1=O | . | 5% | 40µM* | . | -5 | 0%
Oc1ccc(/C=N/Nc2ccc(C(F)(F)F)cn2)c(O)c1 | . | . | . | 2% | -94* | .
COc1cc([N+](=O)[O-])cc(/C=N/NC(=O)C(C)Nc2cccc3ccccc23)c1O (stereo not drawn) | -8% | 0% | -24% | ? | -61* | -29%
CC1CCN(c2ccc(NC(=O)c3ccc(Br)o3)cc2)CC1 | 10µM* | 0% | 39% | . | 58 | ?
Cc1ccc(-c2csc(NC(=O)C3CCN(S(=O)(=O)c4cccs4)CC3)n2)cc1 | ? | 10µM* | ? | -8% | -79* | ?
CC12CC[C@H]3[C@@H](CCC4(O)C[C@H](O)CCC34/C=N/NC(=O)c3ccccc3Cl)C1(O)CCC2C1=CC(=O)OC1 (stereo partly drawn) | . | 8% | -22% | 2% | -32 | .
CN(C)c1ccc(C(=S)N2CCN(c3ccc([N+](=O)[O-])cc3)CC2)cc1 | ? | -4% | 0% | 7.9µM* | 15 | -8%[46.1 µM]
O=S1(=O)CCSC[C@@H](CN2CCOCC2)N1 | . | . | . | . | -7 | .
O=C(/C=C/c1ccccc1)c1ccc(NC2=NCCCS2)cc1 | -2% | -3% | -47% | 5% | 10 | ?
O=C(NCCc1ccncc1)c1ccc2nc(Cc3cccc(Cl)c3)oc2c1 | 6% | -7% | -27% | . | -70* | -9%
O=[N+]([O-])c1ccc2c(c1)CO[C@]21O[C@H](CCO)C[C@H](O)[C@H]1O | . | . | . | . | -18 | .
CC1(C(=O)NCc2ccccc2)Cc2c(-c3ccc4c(c3)OCO4)ccnc2O1 (stereo not drawn) | . | . | -12% | . | -81* | .
CCOc1c(Cl)cc(CNCc2ccccn2)cc1OC | 4%[46.1 µM] | 13% | -1% | -9% | 0 | -1%[46.1 µM]
CCC1Nc2ncnc(N3CCN(c4ccccc4)CC3)c2N(Cc2ccc(OC)cc2)C1=O (stereo not drawn) | . | 2.8µM* | -17% | . | 3 | .
O=C(Nc1ccccc1)c1ccc(S(=O)(=O)NCc2cccnc2)cc1 | -46% | 8.9µM* | ? | 7% | -5 | ?
C[C@@H]1COc2cccc(NC3CC3)c2S(=O)(=O)N1 | . | . | . | . | 0 | .
Oc1cc(-c2nc3ccccc3s2)cc2c1OCCN(Cc1cccn1-c1ccccn1)C2 | . | . | 16% | . | . | .
CCN1CCN(c2ccc(S(=O)(=O)N3CCOCC3)cc2NC(=O)/C=C/c2ccc(OC)cc2OC)CC1 | -23%[46.1 µM] | 8% | 4% | . | -30 | ?
CCCc1c(-c2ccccc2F)ncn1CCc1ccccc1OC | . | . | 32µM* | . | -95* | .
COc1ccc(Oc2nc3c(c(=O)n(C)c(=O)n3C)n2Cc2ccc(Cl)cc2Cl)cc1 | -11%[46.1 µM] | . | -30% | . | 6 | .
COc1ccc(C(=O)N/N=C/c2ccccc2C(=O)O)cc1OC | . | 11% | 16% | -7% | 0 | .
Cc1nn(CC(=O)N2CCCCCC2)c(=O)c2cc3occc3n12 | 0%[46.1 µM] | 2% | 5% | . | -62* | -5%[46.1 µM]
SMILES | Lassa entry inh | HCV inhibitor | FMDV antiviral | Giardia FBPA inh | HCMV antiviral | Marburg entry inh
O=C(Nc1cccc(F)c1)c1ccc(CSc2ccccc2)o1 | 5.2µM* | 0% | 21% | -7% | -11 | 7.3µM*
CCc1cccc(CC)c1NC(=O)COC(=O)c1cccc(S(=O)(=O)N2CCc3ccccc3C2)c1 | ? | 8% | -19% | 6% | -21 | ?
CNC(=S)/N=C/NOCc1ccc(Cl)cc1Cl | ? | ? | ? | -10% | -78* | ?
Cc1ccc(CNC(=O)CN2CCCN(Cc3ccc(F)cc3)S2(=O)=O)cc1 | 11µM* | . | -15% | . | 0 | .
O=C(NNC(=O)c1cnccn1)c1cccc([N+](=O)[O-])c1 | 2% | 10% | 25% | 7% | 0 | 13%
CC(C)=CCC/C(C)=C/CC/C(C)=C/CSCC(=O)O | . | . | . | 6% | . | .
O=C(Nc1cccnc1)c1cccc(-c2cc3ccccc3oc2=O)c1 | -5%[46.1 µM] | 15% | 26% | 5% | 30 | 1%[46.1 µM]
CC(=O)N1CCc2[nH]c3ccccc3c2C1 | -5% | -9% | 43% | 3% | 50 | 18%
COc1ccccc1OCC(=O)N/N=C/c1c(O)ccc2ccccc12 | . | . | . | . | -109* | .
CCOc1ccc2nc(NC3=NC(C)(C)C=C(C)N3)nc(C)c2c1 | -7% | ? | ? | 0% | 4 | ?
CC1=C[C@@H](C)O[C@@]2(C1)C(=O)Nc1cccc(Br)c12 | ? | . | . | . | . | 1%[14.2 µM]
CN(c1ccc(NC(=O)Nc2ccc(OC(F)(F)F)cc2)cc1)c1ccnc(Nc2cccc(S(N)(=O)=O)c2)n1 | 25µM* | . | . | . | . | .
C[C@@H]1C(=O)O[C@H]2C[C@@]34[C@H]5C[C@@H](C(C)(C)C)[C@]36[C@H](OC(=O)[C@H]6O)O[C@]4(C(=O)O5)[C@]21O | . | . | . | 2% | . | .
Oc1c(CNc2ccccc2)cc(COCc2ccccc2)c2cccnc12 | . | . | ? | . | -100* | .
CCc1ccc(NC(=O)C2=CC(c3ccc(OC)c(OC)c3)=NS(=O)(=O)N2C)cc1 | . | 5.6µM* | ? | -5% | ? | .
C#CCCCON=C1C[C@@H](O)[C@H](O)[C@H]2[C@@H]3C(=O)N(Cc4ccccc4)C(=O)[C@@H]3CC[C@H]12 | . | . | . | . | . | 11%[14.2 µM]
Cc1ccc(C[n+]2cc(-c3ccc(Cl)cc3)n3c2CCC3)cc1 | ? | -25% | 0% | 0% | -61* | ?
COC(=O)[C@@H]1CCCN1Cc1ccc2c(c1)CN(Cc1ccc3c(c1)CCCN3C)CCO2 | . | . | -2% | . | . | .
Ic1ccccc1CN[C@@H]1C2CCN(CC2)[C@H]1C(c1ccccc1)c1ccccc1 | . | . | . | . | . | 4.6µM*

Screening data: PubChem BioAssay, National Center for Advancing Translational Sciences (NCATS)
